Our source for the inhibition values is PubChem BioAssay AID504914 (The Scripps Research Institute Molecular Screening Center, 2011).

A word on the inhibition: it is the relative decrease from the control value, in per cent.

The other results are listed elsewhere or left out. Values without a mark were called inactive. The rule behind the calls is not given here.

For this assay, the target named is 5-hydroxytryptamine receptor 5A (Homo sapiens) (UniProt P47898). The assay can be described thus: HTR5A inverse agonists, counter-screen for OPRM1-OPRD1 inverse agonist project, cell-based, luminescence (AID 504914).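 Note: 0% = cells with DMSO and 100% = no-cell wells with DMSO.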 The settings on record: HTR5A-expressing cells, inverse agonism, at 9.3 µM, stronger effect = higher value. A general note: A counterscreen serves to expose hits that act by an unwanted route or on another target.
5-hydroxytryptamine receptor 5A (Homo sapiens), sequence (P47898 whole entry, looked up): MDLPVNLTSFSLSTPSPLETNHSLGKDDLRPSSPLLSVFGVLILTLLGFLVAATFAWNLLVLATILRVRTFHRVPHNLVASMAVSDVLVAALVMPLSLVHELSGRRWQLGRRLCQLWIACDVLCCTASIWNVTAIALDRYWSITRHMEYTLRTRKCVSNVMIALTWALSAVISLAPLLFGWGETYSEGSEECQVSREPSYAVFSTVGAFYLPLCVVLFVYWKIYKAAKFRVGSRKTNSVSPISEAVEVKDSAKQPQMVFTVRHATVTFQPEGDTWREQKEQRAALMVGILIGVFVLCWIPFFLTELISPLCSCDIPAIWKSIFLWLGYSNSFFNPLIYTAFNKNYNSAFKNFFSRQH
With `CCOC(=O)c1c(N)n(CCN2CCOCC2)c2nc3ccccc3nc12`, the inhibition is -10.8%.

Turning to `CC1=CC(=Cc2sc3ccccc3[n+]2C)C=C(C)O1`, the inhibition was -18.3%. As for `CCOC(=O)c1c(N)n(Cc2ccccc2)c2nc3ccccc3nc12`, the figure is 18%.
